# Laboratory results published in PubChem BioAssay (NCI).
# Compounds without any hit were thinned out: in the full panel of roughly 79,000, 15% have a hit. Unmarked numbers belong to inactive results. Calls of active or inactive are those of the source. Rule as the data show it: active = growth inhibition above about 70%; inactive = the rest.
# Assay: NCI Yeast Anticancer Drug Screen. Data for the mec2-1 strain (AID 157)
# Details: S. cerevisiae mec2-1 strain, at 50.0 µM (retest, dose inferred, filed as 5.0), hits give high values
# In short: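 mec2-1 yeast strain, carrying an alteration in DNA damage repair or cell cycle control, was exposed to compounds; growth inhibition was measured relative to vehicle-treated controls.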
row,Compound,growth inhibition
1,O=c1oc(-c2ccccc2Br)ns1,100% (active)
2,CC(=O)N1C(C(=O)NNc2ccccc2)CSC1c1ccccc1 (stereo unspecified),84% (active)
3,O=[N+]([O-])/C=C/c1cc2c(ccc3ccccc32)[nH]1,95% (active)
4,CN(C)CCCC1(c2ccccc2)SC(C)(C)c2ccc(Cl)cc21 (stereo unspecified),7%
5,O=c1[nH]c2ccccc2c2oc3ccccc3c12,71% (active)
6,O=C(c1ccccc1)c1cn(/N=C\c2ccccc2)c(=O)nc1-c1ccccc1,96% (active)
7,Cc1ccc(S(=O)(=O)OCCc2ccc(Cl)cc2)cc1,-13%
8,COC(=O)CC1(O)c2cc(OC)c3cccc(OC)c3c2CCC1(C)C(=O)OC (stereo unspecified),99% (active)
9,CC(C)CC(NC(=O)SCc1ccccc1)C(=O)O (stereo unspecified),-5%
10,COc1ccc(/C=C/c2ccnc3ccccc23)cc1,99% (active)
11,N#CC1=C(N)OC(/C=C/c2ccccc2)=C(C#N)C1c1ccccc1 (stereo unspecified),81% (active)
12,COc1ccc(C(=O)C(CN2CCOCC2)CN2CCOCC2)cc1,-6%
13,N/N=C(/N)SCCCCCCCCCCS/C(N)=N/N,78% (active)
14,OC(CBr)C[n+]1cccc2cc(Cl)ccc21 (stereo unspecified),3%
15,O=C(O)C1C(C(=O)Nc2ccc3c(c2)Cc2ccccc2-3)C2(Cl)C(Cl)=C(Cl)C1(Cl)C2(Cl)Cl (stereo unspecified),99% (active)
16,CSc1nc(COC(=O)NC(C)C)c(COC(=O)NC(C)C)n1-c1ccccc1,11%
17,CC(C)C[NH-].CC(C)C[NH-].[Cl][Pt+2]([Cl])([Cl])[Cl],99% (active)
18,c1ccc(N=c2sc3ccccc3sc2=Nc2ccccc2)cc1,50%
19,[Cl-].[La+3].[O-]/N=C(\c1ccccc1)c1ccccn1.[O-]/N=C(\c1ccccc1)c1ccccn1.[O-]/N=C(\c1ccccc1)c1ccccn1,60%
20,Clc1ccc(SSN2CCCCC2)cc1,45%
21,CCC(O)C(O)(c1ccccc1)c1nc2ccccc2s1 (stereo unspecified),11%
22,ONC(=Nc1cccc2ccccc12)C(=Nc1cccc2ccccc12)NO,97% (active)

# Same assay, conditions: S. cerevisiae mec2-1 strain, at 50.0 µM, hits give high values
row,Compound,growth inhibition
1,NC(=O)NC(=O)N/N=C/c1ccc([N+](=O)[O-])o1,22.9%
2,O=[N+]([O-])/C=C\c1csc2ccccc12,99.6% (active)
3,O=[N+]([O-])c1ccc2c(c1)CCc1ccccc1-2,-2.75%
4,CC1=C(C)CC2C(=O)C(C(O)CC(C)C)=CC(=O)C2C1 (stereo unspecified),98.5% (active)
5,CCC(=O)OC1CCC(C2CCCCC2)CC1 (stereo unspecified),-9.55%
6,Cc1cc(C2C(O)C(c3cc(C)on3)C2(C)O)no1 (stereo unspecified),38.5%
7,CC(C)C(Sc1nc(-c2ccccc2)c(-c2ccccc2)[nH]1)C(=O)NN (stereo unspecified),33.4%
8,C/C(=N\NC(=O)N/N=C(\C)c1ccccn1)c1ccccn1,16.8%
9,COC(=O)CCCCCCCCCCC(=O)O,-11.6%
10,CCCCCCCCCCCCNC(=O)C[n+]1cccc(C(N)=O)c1,19.8%
11,Nc1ccccc1N=Cc1ccccc1O,41.2%
12,N#Cc1c(-c2ccc(Cl)cc2)c2c(n(C3OC(CO)C(O)C(O)C3O)c1=S)CCCC2 (stereo unspecified),10.5%
13,CC(C)(C)CC(C)(C)N[P+](NC(C)(C)CC(C)(C)C)(NC(C)(C)CC(C)(C)C)NC(C)(C)CC(C)(C)C,88.3% (active)
14,CC(=O)OC1C(OC(C)=O)C2C(C)CC3OC(=O)C(C)C3CC2(C)C1OC(C)=O (stereo unspecified),77.2% (active)
15,NNC(=O)c1ccc(N)cc1O,-13.8%
16,Nc1ccc2c(c1)C(=O)c1ccccc1-2,26.1%
17,Cc1cn(C(C#N)=C(C#N)C#N)c2ccccc12,22.5%
18,FC(F)(F)COP1(OCC(F)(F)F)=NP(OCC(F)(F)F)(OCC(F)(F)F)=NP(c2ccccc2)(c2ccccc2)=N1,25.4%
19,O=c1oc(-c2ccccc2Br)ns1,99.6% (active)
20,CC(=O)N1C(C(=O)NNc2ccccc2)CSC1c1ccccc1 (stereo unspecified),64.6%
21,O=[N+]([O-])/C=C/c1cc2c(ccc3ccccc32)[nH]1,92.2% (active)
22,CN(C)CCCC1(c2ccccc2)SC(C)(C)c2ccc(Cl)cc21 (stereo unspecified),28.9%
23,O=c1[nH]c2ccccc2c2oc3ccccc3c12,51.5%
24,O=C(c1ccccc1)c1cn(/N=C\c2ccccc2)c(=O)nc1-c1ccccc1,80.2% (active)
